We go through 5 compounds from PubChem BioAssay (NCATS).

Test [1] in a line: AP1 Signaling Pathway (AID 357; active means well fitted curve in either direction with a large enough effect, not every such curve was filed as active; further: on the % scale 0 is the no-effect control and ±100 the full control effect). The procedure, abridged: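 AP-1-bla ME-180 cells with beta-lactamase reporter under AP-1 response element, stimulated with EC50 EGF; compounds titrated, 5 hours at 37 degrees Celsius. CCF4 read at 460/530 nm ratio; positive and negative modulators judged by AC50.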
The target in test [2] is Cytochrome P450 1A2 (Homo sapiens) (UniProt P05177). Nature of the test: p450-cyp1a2 (AID 410; calls by dose curve; further: potency means the concentration at half of the fitted maximal effect). The procedure, abridged:
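Human CYP1A2 (20nM) demethylated Luciferin-ME at its Km (100uM) in 100mM KPO4. After 10 min compound preincubation, NADPH regeneration ran the reaction 60 min at room temperature. Luciferin was read by luminescence, normalized to 57 uM furafylline.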

The nature of test [3]: NFAT Signaling Pathway (AID 444; active means well fitted curve in either direction with a large enough effect, not every such curve was filed as active;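 further: carbachol stimulus at about its EC50 of 1 µM final; on the % scale 0 is the no-effect control and ±100 the full control effect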). As to conditions: Jurkat NFAT-bla M1, carbachol, beta-lactamase ratio, 5 h; at 17.2 µM (top of the series) unless noted. The procedure, abridged: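 Jurkat cells carrying an NFAT-driven β-lactamase reporter and co-transfected muscarinic M1 receptor were treated with compound plus carbachol (1 uM final, an EC50 level) for 5 h at 37 °C. CCF4 loading followed for 1 h at RT; 460/530 nm ratio gave %activity.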

Test [4] is described as follows: Stat Signaling Pathway (AID 446; active means well fitted curve in either direction with a large enough effect, not every such curve was filed as active;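 further: ME-180 cervical cancer cells given 40 pM IL-6 alongside compound; SIE-controlled beta-lactamase reporter measured as 460/530 nm FRET emission ratio; on the % scale 0 is the no-effect control and ±100 the full control effect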). The procedure, abridged: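 Reporter line: ME-180 cervical carcinoma, SIE-beta-lactamase. Treatment: compound with 40 pM IL-6, 5 hrs, 37 C, in low-serum OPTI-MEM with 10 mM HEPES pH 7.3. Detection: 460/530 nm fluorescence.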
Test [5] has as its target Glucocorticoid receptor (Homo sapiens) (UniProt P04150). Nature of the test: GR-GFP Redistribution (AID 450;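 active means compounds whose dose series gives a full or clear partial fitted curve of increased nuclear translocation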; further: potency means the concentration at half of the fitted maximal effect). As to conditions: U2OS GR-GFP nuclear translocation, laser cytometry, 2 h.
Test [6] shares this target. Nature of the test: GR-EFC Redistribution (AID 451; calls by dose curve; further: potency means the concentration at half of the fitted maximal effect). To be noted: CHO-K1 GR-EFC translocation, beta-gal luminescence, 2 h. The procedure, abridged: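 CHO-K1 cells stably expressing nuclear-localized β-gal enzyme acceptor and GR fused C-terminally to the enzyme donor fragment; ligand-driven nuclear translocation restores β-gal by complementation. Compounds titrated up to 46 uM final, 2 h at 37 °C; luminescence read.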

For test [7], the target named is Mitogen-activated protein kinase 10 (Mus musculus) (UniProt Q61831). Kind of test: JNK3 AlphaScreen Assay (AID 530; active means well fitted curve in either direction with a large enough effect, not every such curve was filed as active;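 further: kinase came from lysate of stimulated human HepG2 cells; signal reports phosphorylation of biotinylated GST-cJun 1-79 at Ser73 with 10 µM ATP; on the % scale 0 is the no-effect control and ±100 the full control effect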). The procedure, abridged: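 JNK3 came from HepG2 lysates pre-activated with IL-1beta and TNF-alpha and phosphorylated biotinylated GST-cJun (1-79) at 10 uM ATP, pH 7.6, room temperature. Compounds were titrated. AlphaScreen signal used anti-phospho-cJun (Ser73) antibody.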

Test [8] has as its target 3',5'-cyclic-AMP phosphodiesterase 4B (Homo sapiens) (UniProt Q07343). Nature of the test: qHTS Assay for Inhibitors of PDE-IV (AID 607; active means well fitted activation curve with a large enough effect in the main read-out, with a control signal flat, not every such curve was filed as active; further: % of control where 0% means no effect). The procedure, abridged: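 Cell-based read-out of cAMP via a modified cyclic nucleotide-gated channel and membrane potential dye (535/590 nm) in HEK293 cells expressing PDE4 endogenously. Compounds tested up to 22.9 uM final; 100 uM RO 20-1724 reference.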

A short description of test [9]: qHTS Assay for Lipid Storage Modulators (AID 1519; calls by dose curve). To be noted: Drosophila S3 cells, BODIPY lipid droplet/cell ratio, laser cytometry, cells loaded with oleic acid; for activity change, negative = inhibition: at 25.7 µM (top of the series). The procedure, abridged:
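Cells seeded at 5,000 per well were treated with compounds over a concentration series and loaded with oleic acid (400 uM, as added). Lipid droplet fluorescence (488 nm excitation, 500-530 nm channel) was read by laser-scanning cytometry and normalized to 20 uM Triacsin C.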
(In general: qHTS replaces the single test concentration by a dilution series.)

Test [10] deals with ATP-dependent 6-phosphofructokinase (Trypanosoma brucei brucei) (UniProt O15648). Kind of test: qHTS Assay to Find Inhibitors of T. brucei phosphofructokinase: hit validation (AID 492961). The procedure, abridged: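 Percent activity derived from corrected luminescence, normalized between 0x and 1x enzyme controls, then fitted to concentration-response curves. Conditions: 1.25 nM PFK, 0.1 mM ATP, 0.5 mM F6P, 45 min RT.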

The target of test [11] is Ubiquitin carboxyl-terminal hydrolase 1 (Homo sapiens) (UniProt O94782). Nature of the test: Inhibitors of USP1/UAF1: Pilot qHTS (AID 504865).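 Further: rhodamine fluorescence freed from ubiquitin-rhodamine substrate followed over time; top concentration of the series differs between compounds; on the % scale 0 is the no-effect control and ±100 the full control effect; nearly all actives have a fitted effect of over 35% in size.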 The procedure, abridged:
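Kinetic fluorescence assay: 1nM USP1/UAF1, 15 min compound preincubation, then 150nM Ub-Rho; 480/540 nm.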

The target in test [12] is Luciferin 4-monooxygenase (Photinus pyralis) (UniProt P08659). Kind of test: Biochemical firefly luciferase enzyme assay for NPC (AID 624030).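 Further: purified P. pyralis luciferase at 10 nM with luciferin and ATP substrate; 0% = DMSO and -100% = full luciferase inhibition by PTC124 control; nearly all actives have a fitted effect of over 70% in size.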 The method, boiled down: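 Counter-screen for direct inhibition of the luciferase enzyme by approved-drug library compounds, run at 10 nM enzyme in 50 mM Tris acetate (final). Luminescence was read within 5 min of enzyme-buffer addition and normalized to PTC124 versus DMSO (0%).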

A short description of test [13]: qHTS profiling for inhibitors of Plasmodium falciparum proliferation (AID 504749).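 Further: 0% = DMSO vehicle and full inhibition = artemisinin control; nearly all actives have a fitted effect of over 60% in size.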 To be noted: P. falciparum in erythrocytes, SYBR Green DNA, 72 h, at 12.8 µM (top of the series). The procedure, abridged: (§1)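 P. falciparum-infected erythrocytes (0.3% parasitemia, 2.5% hematocrit final) were exposed to compounds for 72 h at 37 C in 5% CO2, then lysed with SYBR Green buffer overnight at room temperature; parasite DNA fluorescence was normalized to artemisinin and DMSO controls.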

Another test relates to 3D7. The description is as above. To be noted: P. falciparum in erythrocytes, SYBR Green DNA, 72 h; series mostly up to 12.8 µM. The procedure, abridged:
as §1

The test system of another test is C2A. The description is as above. To be noted: P. falciparum in erythrocytes, SYBR Green DNA, 72 h; series mostly up to 12.8 µM. The method, boiled down: as §1
The next test has as its system CP217. The description is as above. As to conditions: P. falciparum in erythrocytes, SYBR Green DNA, 72 h; series mostly up to 12.8 µM. The method, boiled down: as §1
A further test deals with CP250. The test is described as above. As to conditions: P. falciparum in erythrocytes, SYBR Green DNA, 72 h; series mostly up to 12.8 µM. The method, boiled down:
as §1

The next test deals with FAB9. The test is described as above. To be noted: P. falciparum in erythrocytes, SYBR Green DNA, 72 h; series mostly up to 12.8 µM. The procedure, abridged: as §1
A further test deals with JCK. Described as above. As to conditions: P. falciparum in erythrocytes, SYBR Green DNA, 72 h; series mostly up to 12.8 µM. The procedure, abridged:
as §1

The subject of a further test is PC49. Described as above. To be noted: P. falciparum in erythrocytes, SYBR Green DNA, 72 h; series mostly up to 12.8 µM. The procedure, abridged:
as §1

The mark [14] stands for this setting: measured here: cell count channel max response.
Where [15] appears, read: measured here: lipid channel max response.

Structures are written as SMILES. Inconclusive results are not listed. Calls of active or inactive are those of the source. Unless noted, the call rests on the fitted dose curve; in most records, active means well fitted curve in the direction sought with a large enough effect; inconclusive means small, poorly fitted or top-dose-only effect, or another doubt; inactive means no such curve, though single readings can be large; an effect the other way counts as inactive or inconclusive.

Chain of Luciferin 4-monooxygenase (Photinus pyralis) (P08659 whole entry, looked up): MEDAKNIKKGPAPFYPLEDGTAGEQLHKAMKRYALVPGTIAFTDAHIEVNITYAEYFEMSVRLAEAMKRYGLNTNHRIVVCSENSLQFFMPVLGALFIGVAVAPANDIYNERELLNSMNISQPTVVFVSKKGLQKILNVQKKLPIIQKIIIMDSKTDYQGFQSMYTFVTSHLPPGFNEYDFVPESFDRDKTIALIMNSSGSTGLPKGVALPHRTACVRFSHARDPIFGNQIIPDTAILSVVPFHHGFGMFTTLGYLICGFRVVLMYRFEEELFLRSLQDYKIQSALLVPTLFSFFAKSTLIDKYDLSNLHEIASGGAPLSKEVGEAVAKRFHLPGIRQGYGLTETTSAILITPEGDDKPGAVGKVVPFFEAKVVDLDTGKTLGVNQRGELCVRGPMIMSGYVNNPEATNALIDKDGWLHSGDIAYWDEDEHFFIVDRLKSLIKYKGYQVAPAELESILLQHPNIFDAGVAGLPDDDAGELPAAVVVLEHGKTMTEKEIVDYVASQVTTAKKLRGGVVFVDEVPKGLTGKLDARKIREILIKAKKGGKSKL
Chain of Glucocorticoid receptor (Homo sapiens) (P04150 whole entry, looked up, the tested form may be a part): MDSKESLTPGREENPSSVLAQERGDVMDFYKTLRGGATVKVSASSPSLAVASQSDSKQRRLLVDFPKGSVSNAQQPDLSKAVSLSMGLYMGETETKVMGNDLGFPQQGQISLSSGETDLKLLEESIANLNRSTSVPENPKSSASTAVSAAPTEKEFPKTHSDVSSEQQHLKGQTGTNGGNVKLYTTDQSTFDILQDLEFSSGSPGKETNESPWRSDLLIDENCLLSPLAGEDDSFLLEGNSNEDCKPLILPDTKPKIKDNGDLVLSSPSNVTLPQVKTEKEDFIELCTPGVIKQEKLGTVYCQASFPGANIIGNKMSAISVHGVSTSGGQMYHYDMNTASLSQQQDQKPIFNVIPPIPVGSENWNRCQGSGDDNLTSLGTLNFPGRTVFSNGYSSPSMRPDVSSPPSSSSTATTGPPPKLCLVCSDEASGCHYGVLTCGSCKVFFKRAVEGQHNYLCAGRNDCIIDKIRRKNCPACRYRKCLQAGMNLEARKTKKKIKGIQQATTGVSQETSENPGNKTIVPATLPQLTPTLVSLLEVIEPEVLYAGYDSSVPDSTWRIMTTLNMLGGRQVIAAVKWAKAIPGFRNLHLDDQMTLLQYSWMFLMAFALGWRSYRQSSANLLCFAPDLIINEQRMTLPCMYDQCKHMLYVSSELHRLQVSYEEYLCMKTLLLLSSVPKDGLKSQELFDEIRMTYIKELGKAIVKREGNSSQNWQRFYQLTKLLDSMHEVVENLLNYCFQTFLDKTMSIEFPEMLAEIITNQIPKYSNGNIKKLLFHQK
Chain of Cytochrome P450 1A2 (Homo sapiens) (P05177 whole entry, looked up): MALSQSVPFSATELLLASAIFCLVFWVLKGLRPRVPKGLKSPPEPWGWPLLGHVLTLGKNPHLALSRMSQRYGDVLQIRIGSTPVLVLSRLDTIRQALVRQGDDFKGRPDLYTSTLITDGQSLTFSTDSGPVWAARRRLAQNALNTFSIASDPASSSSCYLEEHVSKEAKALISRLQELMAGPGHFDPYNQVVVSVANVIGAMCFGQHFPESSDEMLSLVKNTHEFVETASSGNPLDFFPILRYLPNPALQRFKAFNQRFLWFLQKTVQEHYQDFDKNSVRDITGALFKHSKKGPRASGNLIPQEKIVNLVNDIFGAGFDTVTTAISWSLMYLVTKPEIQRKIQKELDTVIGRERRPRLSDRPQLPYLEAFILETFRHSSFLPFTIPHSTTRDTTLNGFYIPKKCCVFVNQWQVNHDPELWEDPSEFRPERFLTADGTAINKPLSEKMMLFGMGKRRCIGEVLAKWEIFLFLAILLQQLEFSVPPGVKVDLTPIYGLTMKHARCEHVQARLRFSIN
Chain of 3',5'-cyclic-AMP phosphodiesterase 4B (Homo sapiens) (Q07343 whole entry, looked up): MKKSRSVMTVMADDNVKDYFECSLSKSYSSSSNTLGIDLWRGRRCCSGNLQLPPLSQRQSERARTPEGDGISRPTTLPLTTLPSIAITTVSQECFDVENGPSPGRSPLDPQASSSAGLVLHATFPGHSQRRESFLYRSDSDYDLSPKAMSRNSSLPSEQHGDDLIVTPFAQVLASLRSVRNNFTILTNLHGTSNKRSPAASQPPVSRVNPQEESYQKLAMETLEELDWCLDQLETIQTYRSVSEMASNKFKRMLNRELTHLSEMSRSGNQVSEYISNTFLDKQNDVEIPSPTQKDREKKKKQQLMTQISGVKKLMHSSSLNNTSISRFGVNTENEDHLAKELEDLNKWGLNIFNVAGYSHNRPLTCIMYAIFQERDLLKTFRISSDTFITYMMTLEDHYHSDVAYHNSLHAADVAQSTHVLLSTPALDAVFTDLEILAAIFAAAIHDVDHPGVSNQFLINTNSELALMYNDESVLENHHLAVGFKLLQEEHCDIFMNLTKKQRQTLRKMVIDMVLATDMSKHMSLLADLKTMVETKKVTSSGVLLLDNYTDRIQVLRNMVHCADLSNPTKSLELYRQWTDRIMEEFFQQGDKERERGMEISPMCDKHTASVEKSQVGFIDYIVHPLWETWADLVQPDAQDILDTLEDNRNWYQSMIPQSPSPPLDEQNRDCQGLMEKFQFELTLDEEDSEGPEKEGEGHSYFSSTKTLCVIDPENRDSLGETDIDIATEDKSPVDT
Chain of Ubiquitin carboxyl-terminal hydrolase 1 (Homo sapiens) (O94782 whole entry, looked up): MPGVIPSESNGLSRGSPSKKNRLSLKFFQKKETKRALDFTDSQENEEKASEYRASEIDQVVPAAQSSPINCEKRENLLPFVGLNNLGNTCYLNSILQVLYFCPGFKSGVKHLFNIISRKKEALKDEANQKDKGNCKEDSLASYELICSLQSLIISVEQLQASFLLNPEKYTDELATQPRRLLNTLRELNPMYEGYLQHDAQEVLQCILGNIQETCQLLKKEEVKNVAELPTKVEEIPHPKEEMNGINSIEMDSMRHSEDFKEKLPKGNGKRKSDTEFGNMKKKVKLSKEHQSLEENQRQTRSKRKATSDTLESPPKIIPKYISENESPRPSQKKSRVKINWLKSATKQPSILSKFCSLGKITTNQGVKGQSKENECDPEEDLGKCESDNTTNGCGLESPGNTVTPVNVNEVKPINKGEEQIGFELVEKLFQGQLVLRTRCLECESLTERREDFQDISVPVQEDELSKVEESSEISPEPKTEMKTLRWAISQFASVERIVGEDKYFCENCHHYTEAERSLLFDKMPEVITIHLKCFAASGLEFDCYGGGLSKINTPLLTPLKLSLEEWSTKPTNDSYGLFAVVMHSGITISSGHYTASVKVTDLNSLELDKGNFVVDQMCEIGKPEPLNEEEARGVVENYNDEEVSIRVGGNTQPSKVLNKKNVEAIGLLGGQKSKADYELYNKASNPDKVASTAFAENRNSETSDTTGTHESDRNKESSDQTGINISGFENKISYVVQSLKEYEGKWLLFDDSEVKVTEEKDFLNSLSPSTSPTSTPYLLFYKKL
Chain of ATP-dependent 6-phosphofructokinase (Trypanosoma brucei brucei) (O15648 whole entry, looked up): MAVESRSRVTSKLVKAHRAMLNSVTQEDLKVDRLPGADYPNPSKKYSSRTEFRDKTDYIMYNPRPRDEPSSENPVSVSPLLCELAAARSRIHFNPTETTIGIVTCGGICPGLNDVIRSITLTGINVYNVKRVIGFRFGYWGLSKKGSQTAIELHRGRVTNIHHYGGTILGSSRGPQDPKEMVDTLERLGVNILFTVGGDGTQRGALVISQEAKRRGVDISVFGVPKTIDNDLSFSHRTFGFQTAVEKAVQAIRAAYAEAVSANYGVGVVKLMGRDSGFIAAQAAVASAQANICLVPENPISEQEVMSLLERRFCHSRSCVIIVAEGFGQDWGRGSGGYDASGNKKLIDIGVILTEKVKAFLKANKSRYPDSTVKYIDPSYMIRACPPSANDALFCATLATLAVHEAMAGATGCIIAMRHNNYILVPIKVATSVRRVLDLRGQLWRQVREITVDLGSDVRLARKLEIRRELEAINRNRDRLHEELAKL

Regarding `COc1ccc([C@@H]2CC(=O)c3c(O)cc(O[C@H]4O[C@@H](CO[C@H]5O[C@@H](C)[C@@H](O)[C@@H](O)[C@@H]5O)[C@@H](O)[C@@H](O)[C@@H]4O)cc3O2)cc1O`, the compound was classed as inactive in test [1], in test [4], in test [8] and in [10]. Further, the Potency entry (in [2]; in test [7]; in test [11]; in test [12]; in the test on 3D7; in the test on C2A) was “inactive” in each case. Further, the Potency entry in the test with CP217, in the test with CP250, with FAB9, with JCK and in the test with PC49 was “inactive” throughout. Further, the activity change, negative = inhibition is 6.75% (inactive) in test [3] and -0.902% (inactive) in test [9]. Also, the Potency in test [5] and in test [6] was > 20.6 µM (inactive) each time. Also, the max response is -12% in test [9] (setting [14]) and -8.76% in test [9] (setting [15]). The activity, negative = inhibition in test [13] (parasite line A) was 5.87% (inactive); in test [13] (parasite line B), -4.16% (inactive).

Take `C#C[C@]1(O)CC[C@@H]2[C@H]3CCc4cc(OC)ccc4[C@@H]3CC[C@@]21C`: the result in test [1], in test [4] and in test [8] was inactive. Moreover, the Potency is 501 nM (active) in test [2], > 20.6 µM (inactive) in [5] and > 20.6 µM (inactive) in test [6]. The activity change, negative = inhibition in test [3] was -23.4% (inactive); in test [9], -2.31% (inactive). Also, the Potency result in [7] and in test [11] was “inactive” in each case. The results for the max response in test [9] (setting [14]) and in test [9] (setting [15]) were -15.5% and -16.7%, respectively.

On to `C[C@H](N[C@@H](C)COc1ccccc1)[C@H](O)c1ccc(O)cc1`, for which the compound was classed as inactive in test [1], in test [4], in test [8] and in [10]. Moreover, the results for the Potency in test [2], in test [5] and in test [6] were 5010 nM (active), > 20.6 µM (inactive) and > 20.6 µM (inactive), respectively. In addition, the activity change, negative = inhibition in [3] is -9.06% (inactive); in test [9], 0.23% (inactive). In addition, the Potency entry (in test [7]; in test [11]; in [12]; with 3D7; in the test on C2A; in the test with CP217) was “inactive” throughout. Further, the Potency result in the test with CP250, in the test with FAB9, with JCK and in the test on PC49 was “inactive” throughout. Besides, the max response in test [9] (setting [14]) is -4.01%; in test [9] (setting [15]), -3.47%. For the same compound, the activity, negative = inhibition in test [13] (parasite line A) was 2.67% (inactive); in test [13] (parasite line B), 10.2% (inactive).

Regarding `NC(=O)c1ncn([C@H]2O[C@@H](CO)[C@@H](O)[C@@H]2O)n1`, the result in [1], in test [4] and in test [8] was inactive. The Potency entry in [2], in test [7] and in test [11] was “inactive” throughout. The activity change, negative = inhibition is -18.7% (inactive) in test [3] and 1.03% (inactive) in test [9]. For the same compound, the Potency in test [5] and in test [6] was > 20.6 µM (inactive) throughout. In addition, the figures for the max response in test [9] (setting [14]) and in test [9] (setting [15]) were -8.81% and -7.48%, respectively.

As for `C/C(=C(/CCO)SSC[C@@H]1CCCO1)N(C=O)Cc1cnc(C)nc1N`, the result in test [1], in test [4] and in test [8] was inactive. Also, the Potency entry in test [2], in test [7], in test [11] and in test [12] was “inactive” in each case. For the same compound, the figures for the activity change, negative = inhibition in test [3] and in test [9] were -21.3% (inactive) and -0.641% (inactive), respectively. Further, the Potency in test [5] and in test [6] was > 20.6 µM (inactive) throughout. Also, the max response was -21% in [9] (setting [14]) and -20.8% in test [9] (setting [15]).
